Laboratory results from PubChem BioAssay (NCATS).
“And” between values parts separate entries of the source, which are not always exact repeats. Equal entries are not always repeated. Records with an inconclusive call do not appear. The source made the active and inactive calls. Unless noted, the call rests on the fitted dose curve; in most records, active means well fitted curve in the direction sought with a large enough effect; inconclusive means small, poorly fitted or top-dose-only effect, or another doubt; inactive means no such curve, though single readings can be large; an effect the other way counts as inactive or inconclusive.

Key:
[1] = target: Arylsulfatase A (Homo sapiens) (UniProt P15289); test: qHTS screen for enhancers of Arylsulfatase A (ASA1): LOPAC Validation Assay (AID 720538); conditions: ASA enzyme activity, LOPAC qHTS enhancer assay; series mostly up to 57.5 µM; further: potency means the concentration at half of the fitted maximal effect
Chain of Arylsulfatase A (Homo sapiens) (P15289 whole entry, looked up): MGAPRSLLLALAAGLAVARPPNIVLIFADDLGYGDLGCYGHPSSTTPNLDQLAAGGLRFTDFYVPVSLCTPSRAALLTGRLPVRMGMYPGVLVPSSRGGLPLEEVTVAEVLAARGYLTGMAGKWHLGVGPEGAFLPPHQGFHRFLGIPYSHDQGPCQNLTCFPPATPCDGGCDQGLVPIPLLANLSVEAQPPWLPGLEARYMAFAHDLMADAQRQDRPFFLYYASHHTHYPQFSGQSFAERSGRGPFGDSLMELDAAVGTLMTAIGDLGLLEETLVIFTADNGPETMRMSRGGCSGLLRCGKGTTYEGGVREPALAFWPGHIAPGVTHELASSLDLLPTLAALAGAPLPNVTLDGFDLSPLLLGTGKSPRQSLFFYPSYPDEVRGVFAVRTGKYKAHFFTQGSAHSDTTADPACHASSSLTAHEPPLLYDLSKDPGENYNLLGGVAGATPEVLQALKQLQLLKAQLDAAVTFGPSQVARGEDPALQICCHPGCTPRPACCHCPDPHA
How it was run: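 Read-out: fluorescence at Ex=525/Em=598 nm after 1N NaOH final stop. Patient fibroblasts carrying ASA-I179S had 48h compound exposure, then 14h room-temperature pNCS hydrolysis (0.5mM final) in lysis buffer. Signal increase = enhanced activity.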

[2] = qHTS for compounds that reverse cellular toxicity of Amyloid beta (A-beta) peptide in yeast: LOPAC Validation Assay (AID 720559); conditions: yeast expressing A-beta; series mostly up to 46.1 µM;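 further: plate controls were DMSO for no effect and equimolar ferric chloride plus clioquinol rescue for full effect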
How it was run: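 OD600 growth readout after 48 hr at 30 C; A-beta-toxic yeast plus pinned compounds in medium. Normalization: DMSO = negative, equimolar FeCl3 + clioquinol = positive.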

[3] = qHTS for Activators of Parkin Expression: LOPAC Validation Assay (NLuc Reporter) (AID 720572); conditions: Parkin promoter NanoLuc reporter cells, luminescence; series mostly up to 46.1 µM
How it was run: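 NLuc signal, read 10 min after reagent and following a prior FLuc read, is normalized to DMSO (0) and positive controls (100%). Cells: neuronal Parkin-promoter coincidence reporter line; compounds tested 7-point, 24 h, 37 C, 5% CO2.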

[4] = qHTS for Activators of Parkin Expression: LOPAC Validation Assay (FLuc Reporter) (AID 720573); conditions: Cell line, PRKN promoter firefly luciferase reporter, vehicle wells = 0, positive control = 100%; series mostly up to 46.1 µM
How it was run: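 FLuc luminescence read-out from a neuronal line expressing a Parkin-promoter-driven coincidence reporter. Cells treated 24 h at 37 C, 5% CO2 with compounds at 7 concentrations; signal increase normalized to DMSO and positive control.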

[5] = target: T1, Hexokinase-4 (Homo sapiens) + Glucokinase regulatory protein (Homo sapiens) (UniProt P35557+Q14397); test: qHTS assay for inhibitors of recombinant human GCK-GKRP interaction: Diaphorase-coupled assay (AID 743205); conditions: G6PDH/diaphorase resorufin fluorescence; series mostly up to 57.5 µM
T1 sequence (P35557 whole entry, looked up): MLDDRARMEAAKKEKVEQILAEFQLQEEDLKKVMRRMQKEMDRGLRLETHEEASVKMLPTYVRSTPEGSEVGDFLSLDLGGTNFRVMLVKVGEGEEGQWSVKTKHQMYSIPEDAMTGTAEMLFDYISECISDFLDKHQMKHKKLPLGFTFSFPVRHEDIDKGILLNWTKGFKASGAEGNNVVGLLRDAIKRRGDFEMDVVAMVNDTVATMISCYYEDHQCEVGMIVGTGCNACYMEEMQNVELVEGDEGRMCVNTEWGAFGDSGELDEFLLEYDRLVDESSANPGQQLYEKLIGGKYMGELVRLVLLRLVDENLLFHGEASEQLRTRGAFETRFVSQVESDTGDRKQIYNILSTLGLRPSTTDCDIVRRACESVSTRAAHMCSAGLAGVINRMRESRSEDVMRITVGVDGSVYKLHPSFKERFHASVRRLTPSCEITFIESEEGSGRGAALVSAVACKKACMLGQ
T1 sequence (Q14397 whole entry, looked up): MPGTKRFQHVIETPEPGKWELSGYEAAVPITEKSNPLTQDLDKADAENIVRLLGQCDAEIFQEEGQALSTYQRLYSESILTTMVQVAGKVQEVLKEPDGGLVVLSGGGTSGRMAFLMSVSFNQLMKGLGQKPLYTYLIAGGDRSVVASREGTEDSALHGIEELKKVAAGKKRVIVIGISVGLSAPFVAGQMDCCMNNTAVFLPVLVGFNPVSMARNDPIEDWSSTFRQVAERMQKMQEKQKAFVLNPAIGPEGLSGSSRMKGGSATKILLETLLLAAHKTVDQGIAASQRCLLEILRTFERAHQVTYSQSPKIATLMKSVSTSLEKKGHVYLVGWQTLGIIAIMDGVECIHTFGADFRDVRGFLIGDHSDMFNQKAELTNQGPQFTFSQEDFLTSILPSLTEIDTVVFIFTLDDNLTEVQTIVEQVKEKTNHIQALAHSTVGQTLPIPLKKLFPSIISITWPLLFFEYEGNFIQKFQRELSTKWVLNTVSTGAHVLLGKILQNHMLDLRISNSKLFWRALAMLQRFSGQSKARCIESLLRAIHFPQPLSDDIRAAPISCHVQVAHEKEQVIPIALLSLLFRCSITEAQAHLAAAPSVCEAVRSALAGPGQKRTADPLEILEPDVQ
How it was run: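 Resorufin fluorescence (525/590 nm), read each minute over 30 min, reports GCK activity coupled via G6PDH and diaphorase. Reaction: 10 nM GST-GCK, 10 nM FLAG-GKRP, 5 mM glucose, 0.4 mM ATP, 0.15 mM NADP+, 0.1 mM resazurin.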

[6] = target: T1, Hexokinase-4 (Homo sapiens) + Glucokinase regulatory protein (Homo sapiens); test: qHTS assay for inhibitors of recombinant human GCK-GKRP interaction: ADP-Glo assay (AID 743206); conditions: ADP-Glo luminescence, 60 min, 0% = vehicle-only wells with enzyme present; series mostly up to 76.9 µM;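 further: plate controls were DMSO plus enzyme for no effect and no enzyme for full effect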
How it was run: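 Pin-transferred compounds meet a 15 nM GST-GCK/15 nM FLAG-GKRP/2 uM S6P mix (dispense concentrations). ATP is then added to 0.4 mM final with 5 mM glucose, and the reaction runs 60 min at room temperature. ADP is quantified luminescently.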

[7] = target: T1, Hexokinase-4 (Homo sapiens) + Glucokinase regulatory protein (Homo sapiens); test: qHTS assay for inhibitors of recombinant human GCK-GKRP interaction: HTRF assay (AID 743207); conditions: recombinant GCK-GKRP HTRF binding, 60 min; series mostly up to 57.5 µM;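 further: 0% = DMSO with GCK present and -100% = DMSO wells lacking GCK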
How it was run: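 HTRF read-out (ex 320 nm; 615/665 nm emission) after 60 min RT equilibration of 5 nM GST-GCK, 5 nM FLAG-GKRP, 2 uM S6P, compound and anti-FLAG/anti-GST detection antibodies; signal normalized between DMSO wells with and without GCK.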

[8] = qHTS assay to identify small molecules that stimulate interleukin-8 (IL-8) secretion (AID 651758; active means well fitted activation curve with a large enough effect in the signal ratio; the % refers to the signal ratio; further: 0% is about no effect); conditions: HTRF ratio (665/615); series mostly up to 92.2 µM
How it was run: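 Compounds are added to THP-1 cells (2000 per well) and left 16 hrs at 37 C. A labeled anti-IL-8 antibody pair is then added, and IL-8 secretion is measured by time-resolved FRET after 1-3 hrs at room temperature.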

[9] = qHTS assay for environmental chemicals that activate the Aryl hydrocarbon Receptor (AhR) signaling pathway (AID 651777); conditions: 1A2-DRE human hepatoma cells, luciferase, 24 h; activation: stronger effect = higher value; further: nearly all actives have a fitted effect of over 15% in size; further: potency means the concentration at half of the fitted maximal effect; on activation: % of control where 0% means no effect
How it was run: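 Measured luciferase activity, read 30 min after One-Glo addition at room temperature, from human hepatoma cells bearing a dioxin response element–CYP1A2 promoter reporter and exposed to compound for 24 hr at 37 C.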

[10] = target: Peroxisome proliferator-activated receptor alpha (Homo sapiens) (UniProt Q07869); test: qHTS assay for small molecule agonists of the peroxisome proliferator-activated receptor alpha (PPARalpha) signaling pathway (AID 651778); conditions: PathHunter PPARalpha complementation, chemiluminescence, 6 h; max response: stronger effect = higher value; further: potency means the concentration at half of the fitted maximal effect; on max response: % of control where 0% means no effect
Chain of Peroxisome proliferator-activated receptor alpha (Homo sapiens) (Q07869 whole entry, looked up, the tested form may be a part): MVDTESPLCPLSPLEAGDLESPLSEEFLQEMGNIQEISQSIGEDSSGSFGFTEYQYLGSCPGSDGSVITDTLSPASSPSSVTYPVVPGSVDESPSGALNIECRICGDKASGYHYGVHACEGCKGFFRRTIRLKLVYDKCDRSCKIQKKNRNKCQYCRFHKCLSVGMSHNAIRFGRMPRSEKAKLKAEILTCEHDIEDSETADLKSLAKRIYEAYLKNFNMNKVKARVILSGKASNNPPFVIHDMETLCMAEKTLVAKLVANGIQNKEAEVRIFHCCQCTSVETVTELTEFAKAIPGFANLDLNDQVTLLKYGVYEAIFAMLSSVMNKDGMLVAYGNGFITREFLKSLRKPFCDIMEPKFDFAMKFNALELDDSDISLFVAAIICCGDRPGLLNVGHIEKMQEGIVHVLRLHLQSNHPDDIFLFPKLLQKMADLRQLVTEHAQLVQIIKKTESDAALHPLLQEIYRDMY
How it was run: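 Enzyme-fragment complementation assay in which ligand-bound PPARalpha translocates and forms an active enzyme that generates chemiluminescence. Cells were plated overnight, exposed to compound for 6 hr at 37 C, and then given detection reagent for 60 min at room temperature.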

[11] = target: Nuclear receptor ROR-gamma (Homo sapiens) (UniProt P51449); test: qHTS assay for small molecule antagonists of the retinoid-related orphan receptor gamma (ROR-gamma) signaling pathway (AID 651802); conditions: ROR-gamma antagonist cell reporter assay; series mostly up to 92.2 µM; further: nearly all actives have a fitted effect of over 60% in size; further: potency means the concentration at half of the fitted maximal effect
Chain of Nuclear receptor ROR-gamma (Homo sapiens) (P51449 whole entry, looked up): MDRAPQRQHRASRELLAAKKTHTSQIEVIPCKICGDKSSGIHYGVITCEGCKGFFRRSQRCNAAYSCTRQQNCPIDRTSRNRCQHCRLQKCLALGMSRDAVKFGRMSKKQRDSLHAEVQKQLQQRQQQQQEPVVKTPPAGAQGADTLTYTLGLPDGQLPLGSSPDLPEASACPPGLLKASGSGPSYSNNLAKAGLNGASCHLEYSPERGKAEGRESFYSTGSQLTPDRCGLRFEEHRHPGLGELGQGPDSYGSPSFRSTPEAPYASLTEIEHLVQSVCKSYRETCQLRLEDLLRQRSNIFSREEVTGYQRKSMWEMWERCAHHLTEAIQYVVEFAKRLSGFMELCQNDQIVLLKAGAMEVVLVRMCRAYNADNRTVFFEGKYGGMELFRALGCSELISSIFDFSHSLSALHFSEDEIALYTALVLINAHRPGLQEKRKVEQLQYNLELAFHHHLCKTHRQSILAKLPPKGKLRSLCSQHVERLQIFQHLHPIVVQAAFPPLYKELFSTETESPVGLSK
How it was run: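 Luminescence (One-Glo, 30 min RT) measured 16 h after compound addition and doxycycline induction at 37C. Reporter: RORE-luciferase under TET-inducible ROR-gamma in CHO cells.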

[12] = qHTS assay for small molecule agonists of the antioxidant response element (ARE) signaling pathway measured by Nrf2-dependant transcriptional activity (AID 720636; active means well fitted curve in the direction sought with a large enough effect in the repeat runs; an effect the other way counts as inactive or inconclusive; further: potency means the concentration at half of the fitted maximal effect;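 on activation: HepG2 cells with an ARE-driven luciferase reporter; % of control where 0% means no effect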); conditions: ARE-luc HepG2, Nrf2 luciferase reporter, 16 h; series mostly up to 92.4 µM
How it was run: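 In HepG2 cells engineered with an Nrf2-responsive luciferase gene, ARE induction was quantified as luminescence after 16 hr compound treatment at 37 C.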

[13] = qHTS assay for small molecule antagonists of the retinoid-related orphan receptor gamma (ROR-gamma) signaling pathway - cell viability counter screen (AID 720652; active means well fitted curve in the direction sought with a large enough effect in the repeat runs; an effect the other way counts as inactive or inconclusive;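 further: compound exposure lasted 16 hr before ATP read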; further: potency means the concentration at half of the fitted maximal effect); conditions: RORgamma reporter cell line viability counter screen; series mostly up to 92.2 µM
How it was run: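 Cytotoxicity counter screen: intracellular ATP (CellTiter-Glo luminescence) measured in the doxycycline-induced CHO RORE-luciferase reporter line after 16 hr compound exposure at 37 C, 5% CO2.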

[14] = qHTS assay for small molecule agonists of the antioxidant response element (ARE) signaling pathway measured by Nrf2-dependant transcriptional activity - cell viability counter screen (AID 720653; active means well fitted curve in the direction sought with a large enough effect in the repeat runs; an effect the other way counts as inactive or inconclusive; further: on the % scale 0 is the no-effect control and ±100 the full control effect); conditions: ARE-bla HepG2 viability, CellTiter-Glo ATP luminescence, 16 h; stronger effect = lower value
How it was run: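 ARE-bla HepG2 cells treated with compounds for 16 h at 37C; this counter screen measures viability as intracellular ATP by CellTiter-Glo luminescence after 30 min at room temperature.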

[15] = qHTS Assay for Identifying Gametocytocidal Compounds (AID 743244); further: potency means the concentration at half of the fitted maximal effect;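 on max response: on the % scale 0 is the no-effect control and ±100 the full control effect; actives lower the fluorescent signal which means gametocytes are killed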; conditions: P. falciparum 3D7 stage III-V gametocytes, alamarBlue, 72 h; max response: stronger effect = lower value
How it was run: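 P. falciparum 3D7 stage III–V gametocytes (20,000 cells/well) were exposed to compounds for 72 h at 37 °C, 5% CO2. AlamarBlue was then added for 24 h; decreased resorufin fluorescence (Ex 525/Em 598 nm) indicated loss of viability.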

[16] = qHTS assay for cell viability of the p53RE-bla HCT-116 cell line (AID 743292); conditions: p53RE-bla HCT-116 viability, ATP luminescence, 16 h; series mostly up to 95 µM; further: on the % scale 0 is the no-effect control and ±100 the full control effect; nearly all actives have a fitted effect of over 55% in size
How it was run: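 Intracellular ATP of p53RE-bla HCT-116 cells measured by luciferase luminescence following 16 h compound incubation at 37 C; DMSO-only wells served as vehicle controls.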

[17] = qHTS assay for cell viability of HEK293 cells (AID 743288); conditions: ATP luminescence (CellTiter-Glo), 18 h; max response: stronger effect = lower value; further: nearly all actives have a fitted effect of over 50% in size; further: potency means the concentration at half of the fitted maximal effect; on max response: on the % scale 0 is the no-effect control and ±100 the full control effect
How it was run: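 ATP luminescence (CellTiter-Glo) reports metabolically competent cell number after parental HEK293 cells, 2,000/well, were treated with DMSO-dissolved compounds for 18 h at 37 C; reagent incubation 30 min, room temperature.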

[18] = qHTS profiling for inhibitors of Plasmodium falciparum (3D7) proliferation (AID 743322);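 further: infected erythrocytes exposed to compound for 72 h before lysis; 100% = DMSO vehicle wells and 0% = 0.29 µM artemisinin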; conditions: P. falciparum 3D7 proliferation; at 28.7 µM (top of the series)
How it was run: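 Parasite DNA was quantified by SYBR Green I fluorescence (ex 485, em 535 nm) after overnight lysis in saponin/Triton buffer at room temperature. Cultures at 0.3% parasitemia and 2.5% hematocrit were first exposed to compound for 72 h at 37 C; signals were normalised to artemisinin (0.29 uM) and vehicle wells.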

COc1ccc(C(=O)N2CCCC2=O)cc1
inactive: Potency [1] | outcome [2] | Potency [3] | outcome [4] | outcome [5] | outcome [6] | outcome [7]

CCCCCCCCCCCC[N+](C)(C)CCOc1ccccc1
active: Potency [11] 10.6 µM | Potency [13] 26.6 µM | Potency [15] 8.91 µM
inactive: Potency [8] | activation [9] -2.77% | max response [10] -0.963% | Potency [12] | max response [14] -6.97% | outcome [16]

Oc1ccc(Cl)cc1Cc1cc(Cl)ccc1O
inactive: max response [10] 4.36% | Potency [12] | max response [14] -12%

CCC(=O)O[C@H]1CC[C@H]2[C@@H]3CCC4=CC(=O)CC[C@]4(C)[C@H]3CC[C@]12C
inactive: activation [9] -0.665% | max response [10] -1.43% | Potency [12] | max response [14] -2.38% | max response [15] 11.3% | max response [17] -26.1% | outcome [16]

Oc1c(Br)cc(Br)cc1Br
inactive: activation [9] 1.96% and 1.41% | Potency [12] | Potency [13] | max response [14] -5.17% and -2.6% | max response [15] -0.35% | max response [17] -15.1% and -2.12% | outcome [16]
active: Potency [10] 39.8 µM and 35.5 µM

CCNc1nc(Cl)nc(NCC)n1
inactive: activation [9] -1.55% | max response [10] -1.73% | Potency [12] | max response [14] 2.17% | max response [15] 2.85% | max response [17] -8% | outcome [16]

Brc1c(NC2=NCCN2)ccc2nccnc12
inactive: Potency [1]

CC(=O)[C@@]1(O)CC[C@H]2[C@@H]3CCC4=CC(=O)CC[C@]4(C)[C@H]3CC[C@@]21C
inactive: Potency [1]

Oc1ccc(Cl)cc1Sc1cc(Cl)ccc1O
inactive: Potency [12]
active: Potency [11] 15 µM

NC(=O)CN1CCCC1=O
inactive: Potency [1] | outcome [2] | Potency [3] | outcome [4] | outcome [5] | outcome [6] | outcome [7]

CN(C)C(=S)SSC(=S)N(C)C
inactive: activation [9] 8.11% and 11.6% | max response [10] -9.79% and -7.98% | max response [14] -25.3% | outcome [16]
active: Potency [11] 5.31 µM | Potency [12] 42.2 µM | Potency [13] 33.5 µM | Potency [17] 44.7 µM

Nc1c2ccccc2nc2ccccc12
active: Potency [9] 31.6 µM

COCC(=O)N(c1c(C)cccc1C)C(C)C(=O)OC (stereo unspecified)
inactive: activation [9] 3.48% | max response [10] -1.66% | Potency [12] | max response [14] -4.71% | max response [17] -7.89% | outcome [16]

CC[C@H]1CN2CCc3cc(OC)c(OC)cc3[C@@H]2C[C@@H]1C[C@H]1NCCc2cc(OC)c(OC)cc21
inactive: outcome [4]

C[N+](C)(C)CCCCCCCCCC[N+](C)(C)C
active: Potency [1] 2.69 µM
inactive: max response [15] -0.962%

CCCCCCCCCCCCCCCC[n+]1ccccc1
active: Potency [11] 1.19 µM | Potency [15] 7.08 µM
inactive: Potency [12]

COP(=O)(OC)C(O)C(Cl)(Cl)Cl (stereo unspecified)
inactive: activation [9] 1.53% | max response [10] -2.06% | max response [14] -9.64% | max response [17] -19.1% | outcome [16]

C[C@@H]1C[C@@H]([C@H](O)CC2CC(=O)NC(=O)C2)C(=O)[C@@H](C)C1
inactive: max response [10] -1.34% and -7.61% and -0.958% | Potency [12] | Potency [13] | max response [14] 15.1% and 0.954% and 3.58% | outcome [16]
-0.0842%: remaining parasite growth % (stronger effect = lower value) [18]
active: Potency [11] 150 nM and 237 nM | Potency [15] 2.82 µM | Potency [17] 0.126 µM

O=c1n(Cl)c(=O)n(Cl)c(=O)n1Cl
inactive: activation [9] 0.752% | max response [10] -0.0703% | Potency [12] | max response [14] -3.02% | max response [15] -4.5% | max response [17] 2.76% | outcome [16]

C[C@H]1C(=O)O[C@@H]2CCN3CC=C(COC(=O)[C@](C)(O)[C@]1(C)O)[C@H]23
inactive: activation [9] -2.28% | max response [10] 0.361% | Potency [12] | max response [14] -1.85% | max response [15] 14.3% | max response [17] -3.57% | outcome [16]

CC[n+]1c(-c2ccccc2)c2cc(N)ccc2c2ccc(N)cc21
inactive: activation [9] 11.3% | max response [10] -2.33% | Potency [11] | Potency [12] | Potency [13] | max response [14] -16.8% | outcome [16]
active: Potency [15] 1.41 µM and 6.31 µM

CNC(=O)Oc1ccc2c(c1)[C@]1(C)CCN(C)[C@@H]1N2C
inactive: outcome [5]

COc1cc(CC(C)N)cc2c1OCO2 (stereo unspecified)
inactive: max response [15] -6.22%
